# The source made the active and inactive calls. Calls come from the whole dose curve.
# Assay: qHTS drug screen for cell cycle checkpoint inhibitors in PARPi-resistant BRCA-mutant ovarian cancer cell lines. (AID 1963452)
# Conditions: PEO1/OlaR viability, CellTiter-Glo luminescence, 96 h, stronger effect = lower value
# Source text: Women's Malignancies Branch, Center for Cancer Research (CCR),
# National Cancer Institute (NCI), National Institutes of Health (NIH), Bethesda, MD
# Poly (ADP-ribose) polymerase inhibitors (PARPis) have changed the treatment paradigm in breast cancer gene (BRCA) - mutant high-grade serous ovarian carcinoma (HGSC). However, most patients eventually develop resistance to PARPis, highlighting an unmet need for improved therapeutic strategies. Using high-throughput drug screens, we identified ataxia telangiectasia and rad3-related protein/checkpoint kinase 1 (CHK1) pathway inhibitors as cytotoxic and further validated the activity of the CHK1 inhibitor (CHK1i) prexasertib in PARPi-sensitive and -resistant BRCA-mutant HGSC cells and xenograft mouse models. CHK1i monotherapy induced DNA damage, apoptosis, and tumor size reduction. We then conducted a phase 2 study (NCT02203513) of prexasertib in patients with BRCA-mutant HGSC. The treatment was well tolerated but yielded an objective response rate of 6% (1 of 17; one partial response) in patients with previous PARPi treatment. […] BRCA reversion mutation in previously PARPi-treated BRCA-mutant patients was not associated with resistance to CHK1i.
# Among others, 1082 oncology drugs, both approved and investigational, were prioritized based on their status in clinical trial development. […] Drugs with average Z-AUC values less than -1.0 in all three cell lines were classified as "hits" resulting in 151 oncology drug hits. The screen also confirmed cross-resistance between olaparib and other PARPis (rucaparib, niraparib, and talazoparib) in PARPi-resistant PEO1/OlaR and PEO4.
# [1] G. L. Lin, K. M. Wilson, M. Ceribelli, B. Z. Stanton, P. J. Woo, S. Kreimer, E. Y. Qin, X. Zhang, J. Lennon, S. Nagaraja, P. J. Morris, M. Quezada, S. M. Gillespie, D. Y. Duveau, A. M. Michalowski, P. Shinn, R. Guha, M. Ferrer, C. Klumpp-Thomas, S. Michael, C. McKnight, P. Minhas, Z. Itkin, E. H. Raabe, L. Chen, R. Ghanem, A. C. Geraghty, L. Ni, K. I. Andreasson, N. A. Vitanza, K. E.Warren, C. J. Thomas, M. Monje, Therapeutic strategies for diffuse midline glioma from high-throughput combination drug screening. Sci. Transl. Med. 11, (2019).
# [2] T. M. Yamamoto, A. McMellen, Z. L. Watson, J. Aguilera, R. Ferguson, E. Nurmemmedov, T. Thakar, G. L. Moldovan, H. Kim, D. M. Cittelly, A. M. Joglar, E. P. Brennecke, H. Wilson, K. Behbakht, M. J. Sikora, B. G. Bitler, Activation of Wnt signaling promotes olaparib resistant ovarian cancer. Mol. Carcinog. 58, 1770 - 1782 (2019).
# PROTOCOL TABLE (as described by Inglese J, Shamu CE and Guy RK. 2007)
# SEQUENCE No. (e.g., 1, 2, 3, etc.); […] (e.g., Cells, Incubation, Reagent, etc.); VALUE; DESCRIPTION.
# 1; Compounds; 20nL; 1536-well white tissue culture-treated plates.
# 2; Cells; 5 uL; PEO1, PEO4, and PEO1/OlaR cells at 600 cells per well.
# 3; Incubation; 96 hr; 37C, 95% humidity, 5% CO2.
# 4; Reagent; 3 uL; CellTiter-Glo (Promega).
# 5; Incubation; 15 min; room temperature.
# 6; Detection; Luminescence, PHERAstar (BMG Labtech) plate reader.
# NOTES (numbers refer to Sequence numbers above)
# 1. MIPE 5.0 compounds were acoustically dispensed by Echo Acoustic Liquid Handler (Beckman Coulter Life Sciences). Each compound was plated at an 11-point concentration range with 1:3 dilution. Bortezomib, a proteasome inhibitor (final concentration, 20 uM), was used as a positive.
# 2. PEO1, PEO4, and PEO1/OlaR were trypsinized and dispensed in 5 uLof growth medium using a Multidrop Combi dispenser at a density of 600 cells per well to allow compounds to be present during the exponential growth phase.
# 3. Plates were incubated for 96 hours at standard incubator conditions and covered by a stainless steel gasketed lid to prevent evaporation.
# 4. Three microliters of CellTiter-Glo (Promega) were added to each well.
# 5. Plates were incubated at room temperature for 15 min with a stainless-steel lid in place.
# 6. Luminescence readings were taken using PHERAstar (BMG Labtech). […]
# [1] = measured here: PEO1 parental Z-AUC
SMILES,Z-AUC,Z-AUC [1],Z-AUC (measured here: PEO4 Z-AUC)
O=C(Nc1ccc(OC(F)(F)F)cc1)c1sccc1NCc1ccnc2ccccc12,0.246 (inactive),-0.378,-0.233
CN1CCN(c2cccc(Nc3nc4c(-c5ccc(S(C)(=O)=O)cc5)cccn4n3)c2)CC1,0.515 (inactive),0.358,0.131
CC(C)C[C@H](NC(=O)c1cc2ccccc2s1)C(=O)N1CCN(C(=O)[C@H](CO)NS(=O)(=O)c2ccc(Cl)cc2Cl)CC1,-0.613 (inactive),-0.17,-1.13
CN1CCC(COc2cnc(-c3cccc(Cn4nc(-c5cccc(C#N)c5)ccc4=O)c3)nc2)CC1,-0.437 (inactive),-0.363,-0.442
CC(C)(C)c1nc(-c2cccc(NS(=O)(=O)c3c(F)cccc3F)c2F)c(-c2ccnc(N)n2)s1,1.26 (inactive),1,1.01
C[C@@]1(c2cc(-c3cncnc3)c(F)cc2F)CCSC(N)=N1,0.854 (inactive),0.822,0.652
O=C(O)CCC=CCC[C@@H]1[C@H](N2CCCCC2)[C@@H](O)C[C@@H]1OCc1ccc(-c2ccccc2)cc1,0.918 (inactive),-0.0252,0.219
CC(=O)NCCC(=O)N[C@@H](CCC(N)=O)C(=O)N[C@@H](CO)C(=O)N[C@@H](CCC(N)=O)C(=O)N[C@@H](CCC(N)=O)C(=O)N[C@H](C(=O)N[C@@H](Cc1ccccc1)C(=O)N[C@]1(C)CCCCCCC=CCCC[C@@](C)(C(=O)N[C@@H](CCC(N)=O)C(=O)N[C@@H](CC(N)=O)C(N)=O)NC(=O)[C@H](CC(C)C)NC(=O)[C@H](CC(C)C)NC(=O)[C@@H](CCCNC(=N)N)NC(=O)[C@H](Cc2c[nH]c3ccccc23)NC(=O)[C@H](CC(C)C)NC(=O)[C@H](CC(N)=O)NC1=O)[C@H](C)O,-0.975 (inactive),-0.536,-0.428
Cc1cc(OCCCS(C)(=O)=O)cc(C)c1-c1cccc(COc2ccc3c(c2)OC[C@H]3CC(=O)O)c1,-0.127 (inactive),0.128,0.794
Nc1[nH]nc2nnc(-c3c(-c4ccccc4)nn4ccccc34)cc12,-0.433 (inactive),0.0529,-0.206
O=C(CC12CC3CC(CC(C3)C1)C2)Nc1cccc2nc(NCCNCCO)ccc12,0.783 (inactive),0.506,0.728
C[C@@H]1C[C@H]2[C@@H]3CCC4=CC(=O)C=C[C@]4(C)[C@@]3(F)[C@@H](O)C[C@]2(C)[C@@]1(O)C(=O)CO,0.337 (inactive),1.75,0.58
COc1ccc(CCN(C)CCCOc2ccc(S(=O)(=O)c3[nH]c4ccccc4c3C(C)C)cc2)cc1OC,-0.498 (inactive),0.248,0.439
CC(=O)Nc1cccc(-n2c(=O)n(C3CC3)c(=O)c3c(Nc4ccc(I)cc4F)n(C)c(=O)c(C)c32)c1,-0.972 (inactive),-1.33,-1.07
